Hits are enriched below; roughly 3.5% of the tested compounds scored in any of these assays.
CRE Fsk mod = modulators of forskolin-stimulated CRE signaling in CHO cells | Potency, µM (highest dose often 38.2 µM), actives largely listed as activators | AID 662 | CHO CRE-bla reporter (cAMP response element driving beta-lactamase), forskolin EC10, beta-lactamase ratio | 71,000 compounds, 2.5% hits; active means well fitted activation curve with a large enough effect in the signal ratio, with a control signal flat, not every such curve was filed as active; inconclusive means small, poorly fitted or top-dose-only effect, or effect the other way, or a change in a side signal; the % refers to the signal ratio
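Using CellSensor CRE-bla CHO cells in Opti-MEM with 0.5% dialyzed FBS, compounds were titrated with EC10 NKH 477 for 3 h at 37 °C. CCF4 ratio (460/530 nm) gave %Activity; AC50 derived.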
TSHR ag = agonists of human thyroid stimulating hormone receptor; P16473; HEK293-CNG-TSHR cells (CNG channel as cAMP sensor), membrane potential dye, cAMP; Potency, µM (titrated, usually from 57.1 µM), actives largely listed as activators; 73,000 compounds, 0.48% hits; AID 926; active means well fitted activation curve with a large enough effect in the main read-out, with a control signal flat, not every such curve was filed as active; inconclusive means small, poorly fitted or top-dose-only effect, or a change in a side signal; inactive means no such curve, though single readings can be large or run the other way; reference of the percent scale not stated here;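 further: the control signal comes from parental cells without the receptor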
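HEK 293 cells stably expressing TSHR and a modified CNG channel, with CNG-only parental cells as counterscreen, were preloaded 60 min at room temperature with membrane potential dye containing 100 uM RO 20-1724. Compound exposure was 30 min, and depolarization was read as fluorescence at 590 nm.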
HEK293 cAMP ctrl = parental HEK293 cAMP activation (counter-screen); parental HEK293 CNG cAMP sensor, membrane potential fluorescence; Potency, µM (doses to about 57.1 µM), most hits filed as activators; 73,000 compounds, 2.5% hits; AID 938; active means well fitted activation curve with a large enough effect; inconclusive means small, poorly fitted or top-dose-only effect; inactive means no such curve, though single readings can be large or run the other way; further: nearly all actives have a fitted effect of over 55% in size
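Parental HEK 293 cells stably expressing a cAMP-gated CNG channel were loaded with membrane potential dye containing 100 uM RO 20-1724 for 60 min. Compound added for 30 min; depolarization read as fluorescence intensity at 590 nm.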
IkB signaling = suppresses IkB signaling in ABC-DLBCL reporter cells; ABC-DLBCL IkBa-CBG/CBR dual luciferase ratio, 4 h; response scale: scaled: untreated 0%, proteasome inhibitor 100%; Potency, µM (doses to about 57.1 µM); 110,000 compounds, 0.04% hits; active means well fitted curve in the direction sought with a large enough effect in the signal ratio, not every such curve was filed as active; inconclusive means small, poorly fitted or top-dose-only effect, or a change in a side signal; the % refers to the signal ratio;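 further: the direction sought is a rising ratio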
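Luminescence ratio of IκBα-fused green versus native red beetle luciferase in OCI-Ly3 cells, 4 h post-doxycycline with compound; red signal alone, scaled from basal (0%) to zero light (-100%), flagged nonspecific or cytotoxic effects.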
Hsp90 Hop PPI = changes Hsp90-Hop TPR2A binding signal, up or down; AlphaScreen TPR2A-His6 binding biotin-Hsp90 C-terminal peptide; Potency, µM (doses to about 57 µM); 71,000 compounds, 0.44% hits; AID 595; active means well fitted curve in either direction with a large enough effect; inconclusive means small, poorly fitted or top-dose-only effect, or another doubt
Numbers stand for hits; . = inactive; ? = inconclusive; / = not tested or not shown; ! = repeats disagree; [ ] = remark or other dose.

SMILES	CRE Fsk mod	TSHR ag	HEK293 cAMP ctrl	IkB signaling	Hsp90 Hop PPI
O=C(c1ccccc1Cl)N1CCC(c2nc3c(nnn3Cc3ccco3)c(=O)[nH]2)CC1	10µM	.	.	.	.[2.3 µM]
CCOc1ccc(NC(=O)CN(c2ccc(CC)cc2)S(=O)(=O)c2c(C)noc2C)cc1	/	/	/	.	/
O=S(=O)(c1ccccc1)N1CCC2(CC1)CN(C(c1ccccc1)c1ccccc1)C2	.	.	.	.[11.4 µM]	.
CCCn1c(C)nc2c(NCCN3CCCC3)nc(C)nc21	?	?	?	/	.
O=C(CSc1nnc(Cc2ccccc2)n1Cc1ccco1)NC1CCCC1	.	?	?	.	.
CC(C)n1c(SCC(N)=O)nc2c1c(=O)[nH]c(=O)n2C	.	.	.	.	.
CCOCCc1nn2c(=O)cc(COC(=O)CNC(=O)c3cccc(C)c3)nc2s1	/	/	/	.	/
COC(=O)[C@@]1(Cc2ccc(OC)cc2)[C@H]2c3cc(C(=O)N(C)C)n(Cc4ccc(C)c(F)c4F)c3C[C@H]2CN1C(=O)c1ccccc1	20µM	?	2.51µM	/	.
CCOC(=O)c1nnn(-c2nonc2N)c1COc1ccccc1	.	?	12.6µM	.	.
Cc1ccc2cc3c(NC(=O)c4cccnc4)nn(C)c3nc2c1	.	?	?	.	?
Cc1ccc(NC(=O)Cn2cc(S(=O)(=O)N3CCCC3)c(S(=O)(=O)N3CCCC3)c2)cc1F	/	/	/	.	/
CCOC(=O)C1CCN(Cc2ccc(O)c3ncccc23)CC1	.	.	.	.	5µM
CCCC(c1nnnn1C1CCCCC1)N1CCN(C2CCCC2)CC1 (stereo not drawn)	.	?	15.8µM	.	.
COC(=O)c1ccccc1NC(=O)Cn1c(=O)n(Cc2ccc(C(=O)NCc3ccc4c(c3)OCO4)cc2)c(=O)c2ccccc21	/	/	/	.	/
COc1ccc2c(c1)c1ccccc1n2C	.	.	.	.	.
CCOc1ccc(-c2nnn(CC(=O)Nc3cc(OC)ccc3OC)n2)cc1OCC	3.2µM	/	.	.	.
Cc1oc2ncn(CC(C)C)c(=O)c2c1C(=O)Nc1cc(F)ccc1F	/	/	/	.	/
CCc1nc(N)c(C#N)c(-c2cccnc2)c1C	10µM	?	?	.	.
CCC(C)(c1ccc(C(=O)OC)s1)c1ccc(C(=O)OC)s1	.	?	20µM	.	?
O=c1[nH]c2[nH]c(=S)[nH]c(=S)c2[nH]1	?	.[11.4 µM]	.[11.4 µM]	.[11.4 µM]	.[11 µM]
Cc1ccc(-c2nc(S(=O)(=O)c3ccc(C)cc3)c(SCC(=O)c3ccccc3)o2)cc1	/	/	/	.	/
COC(=O)[C@@]1(Cc2ccccc2)[C@H]2c3cc(C(=O)N4CCCC4)n(Cc4cccc5ccccc45)c3C[C@H]2CN1C(=O)c1ccccc1	.	?	1.58µM	/	.
Cc1cc2nc3c(=O)n(C)c(=O)n(C)c3nc2cc1N=CN(C)C	/	/	/	.	/
CC(=O)NCCNc1ccnc(-c2ccccc2C)n1	.	.	.	.[11.4 µM]	.
c1ccc(-c2cc(-c3nc(-c4ccccn4)no3)c3ccccc3n2)cc1	3.16µM	/	.	.	.
SMILES	CRE Fsk mod	TSHR ag	HEK293 cAMP ctrl	IkB signaling	Hsp90 Hop PPI
Clc1ccccc1-c1nn2c(Cn3cnc4ccccc43)nnc2s1	?	3.16µM	.	.	.
COc1cc2c(cc1OC)C(COc1ccc(F)cc1)N(C(=O)c1ccco1)CC2 (stereo not drawn)	10µM	/	.	.	.
Cc1nc2ncnn2c(Nc2ccc3c(c2)OCO3)c1Cc1ccccc1	?	?	25µM	?	.
c1ccc2c(c1)NC1(CCCCC1)n1c-2nc2ccccc21	?	/	.	.	.
CC1(C)Cc2c(sc3c2c(=N)n(Cc2ccco2)c(=O)n3Cc2ccc(Cl)cc2)CO1	0.2µM	/	.	.	.
CCCCCCCC/C=C\CCCCCCCC(N)=O	.	.	.	.	.
O=C1c2ccccc2NC2CCCCCN12 (stereo not drawn)	.	.	.	.	.
CC(=O)c1cc(-c2ccccc2)n(CC(=O)NCc2ccccc2C)c1C	/	/	/	.	/
COC(=O)c1ccccc1NC(=O)CN1CCC(n2nnc3cc(F)ccc32)CC1	.	?	25µM	?	.
